Reference: PubChem BioAssay (NCI)
About 83,000 compounds went through this panel and 20% of them were active in at least one assay; those are over-represented in the sample as a whole.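 Method: cells in 96-well plates; compound added at one concentration; 48 h incubation; percent growth measured; values under 10 scored active.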 Calls of active or inactive are those of the source.

What was measured:
Assay in all cases: NCI-60 one-dose screen, 48 h (100 = growth as untreated, 0 = no growth, -100 = all killed)
Conditions in all cases: 10 µM unless noted
SK-MEL-2 melanoma = tested on: SK-MEL-2 melanoma
EKVX NSCLC = tested on: EKVX NSCLC
SN12C renal = tested on: SN12C renal
UO-31 renal = tested on: UO-31 renal
TK-10 renal = tested on: TK-10 renal
ACHN renal = tested on: ACHN renal
CAKI-1 renal = tested on: CAKI-1 renal
A498 renal = tested on: A498 renal
CCRF-CEM leukemia = tested on: CCRF-CEM leukemia
MOLT-4 leukemia = tested on: MOLT-4 leukemia
SR leukemia = tested on: SR leukemia
RPMI-8226 leukemia = tested on: RPMI-8226 leukemia
OVCAR-8 ovarian = tested on: OVCAR-8 ovarian
OVCAR-5 ovarian = tested on: OVCAR-5 ovarian
OVCAR-4 ovarian = tested on: OVCAR-4 ovarian
SK-OV-3 ovarian = tested on: SK-OV-3 ovarian
IGROV1 ovarian = tested on: IGROV1 ovarian
HS 578T breast = tested on: HS 578T breast
NCI/ADR-RES ovarian = tested on: NCI/ADR-RES ovarian

Measured: growth

CN1CCN(c2ccc(Nc3nc(NCCNS(=O)(=O)c4ccc(Cl)cc4)c4sccc4n3)cc2)CC1
inactive: SK-MEL-2 melanoma 110% | EKVX NSCLC 91.6% | SN12C renal 97.7% | UO-31 renal 80% | TK-10 renal 128% | ACHN renal 98.2% | CAKI-1 renal 72.8% | A498 renal 94.2% | CCRF-CEM leukemia 75.7% | MOLT-4 leukemia 73.6% | SR leukemia 22.7% | RPMI-8226 leukemia 80.8% | OVCAR-8 ovarian 101% | OVCAR-5 ovarian 98.7% | OVCAR-4 ovarian 84% | SK-OV-3 ovarian 121% | IGROV1 ovarian 92.9% | HS 578T breast 81.2% | NCI/ADR-RES ovarian 100%

C=C1CCc2nc(SCC(=O)O)ccc2N1
inactive: SK-MEL-2 melanoma 104% | EKVX NSCLC 101% | SN12C renal 97.1% | UO-31 renal 91.1% | TK-10 renal 100% | ACHN renal 102% | CAKI-1 renal 97.3% | A498 renal 85.7% | CCRF-CEM leukemia 96.9% | MOLT-4 leukemia 97.5% | SR leukemia 115% | RPMI-8226 leukemia 114% | OVCAR-8 ovarian 105% | OVCAR-5 ovarian 97.1% | OVCAR-4 ovarian 104% | SK-OV-3 ovarian 98.8% | IGROV1 ovarian 104% | HS 578T breast 101% | NCI/ADR-RES ovarian 98.8%

C#Cc1nc(/C=C/C(=O)NO)cs1
inactive: SK-MEL-2 melanoma 81.5% | EKVX NSCLC 85.2% | SN12C renal 91.6% | TK-10 renal 43% | A498 renal 17.9% | OVCAR-8 ovarian 21% | OVCAR-5 ovarian 42.3% | SK-OV-3 ovarian 95.6% | HS 578T breast 56%
active: UO-31 renal -94% | ACHN renal -81.9% | CAKI-1 renal -94.9% | CCRF-CEM leukemia -45.7% | MOLT-4 leukemia -45.3% | SR leukemia -42.9% | RPMI-8226 leukemia -6.82% | OVCAR-4 ovarian -24.9% | IGROV1 ovarian -71.5% | NCI/ADR-RES ovarian -6.26%

O=C1Nc2ccccc2/C1=C/c1ccc(OCC(=O)c2ccccc2)cc1
inactive: SK-MEL-2 melanoma 113% | EKVX NSCLC 100% | SN12C renal 93.9% | UO-31 renal 69.5% | TK-10 renal 125% | ACHN renal 96.6% | CAKI-1 renal 86.9% | A498 renal 104% | CCRF-CEM leukemia 98.1% | MOLT-4 leukemia 97.8% | SR leukemia 101% | RPMI-8226 leukemia 95% | OVCAR-8 ovarian 94.8% | OVCAR-5 ovarian 102% | OVCAR-4 ovarian 96.5% | SK-OV-3 ovarian 102% | IGROV1 ovarian 102% | HS 578T breast 93.9% | NCI/ADR-RES ovarian 98.2%
